Wnt bcat act – activates Wnt/beta-catenin signaling in a reporter cell assay | activation, % at 9.35 µM | actives 1.2% (n = 300,000) | activator, plate reader; in the data active means activation above about 30%, passing the limit was not always enough;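 further: 0% = neutral control wells and 100% = positive control wells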
AF4-AF9 inh – MLL-AF4/AF9 protein interaction inhibition. AlphaScreen, biotin-AF4 peptide binding to FLAG-AF9. P42568. actives 0.47% (n = 350,000). inhibition, % at 10 µM;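 active means every replicate reaching a set inhibition limit, whatever the replicate mean, cut at about 25% in these data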;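 further: 0% = plate neutral control median and 100% = total signal loss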
FGF22 binding – FGF22 (human) thermal shift binding | Q9HCT0 | recombinant FGF22 thermal shift, SYPRO orange fluorescence; percent of sucrose octasulfate shift, DMSO zero | activity (Tm shift, normalised), % at 9.99 µM | actives 1.5% (n = 340,000) | AID 651658;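 active means mean Tm shift, scaled 0 neutral to 100 positive control, at about 1.3% or above, every replicate too, limit read from the data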
Target sequence (Q9HCT0 whole entry, looked up): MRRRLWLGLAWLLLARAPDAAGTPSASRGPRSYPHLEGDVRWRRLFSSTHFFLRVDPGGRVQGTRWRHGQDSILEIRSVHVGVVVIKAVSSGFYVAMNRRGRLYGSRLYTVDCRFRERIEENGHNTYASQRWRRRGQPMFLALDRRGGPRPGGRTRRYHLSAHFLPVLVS
SMARCA2 act – SMARCA2 function activation, primary screen | MG213 cells, MMTV-luciferase reporter, dexamethasone, overnight | activation, % at 9.1 µM | actives 1% (n = 370,000); in the data active means activation above about 7.8%;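 further: 0% = vehicle wells and 100% = reference activator wells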
esBAF inh – inhibitors of esBAF chromatin remodeling in mouse ES cells | Bmi1-luciferase knock-in reporter, 24 h; 100% = twice the neutral-well signal | reporter increase, % at 12.5 µM | actives 2% (n = 350,000); in the data active means activation above about 40%;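 further: 0% = median of the plate's neutral control wells and 100% = double that signal; a rise in the Bmi1 reporter signal indicates esBAF inhibition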
MITF TRPM1 HTS – increases MITF-driven TRPM1 promoter luciferase signal; SK-MEL-5 TRPM1-promoter luciferase, 24 h; % of positive control, neutral wells = 0; activation, % at 12.5 µM; actives 0.75% (n = 300,000); AID 588334;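 active means mean activation of at least 80% with every replicate also reaching 80%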;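 further: 0% = neutral control wells and 100% = parthenolide positive control wells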
* hit, by the source's call; ? = inconclusive; . = no result shown. This is a sample that favours compounds with a hit; in the whole collection about 4.3% have one here.

SMILES	Wnt bcat act	AF4-AF9 inh	FGF22 binding	SMARCA2 act	esBAF inh	MITF TRPM1 HTS
C[C@@H]1CN([C@H](C)CO)C(=O)Cc2cc(NC(=O)Cc3ccccc3)ccc2O[C@@H]1CN(C)C(=O)Nc1ccc(F)cc1	.	-1	0	.	4	.
CCOC(=O)c1ccc(S(=O)(=O)NCCNCc2ccccc2)cc1	39*	0	0	-4	-4	2
C[C@@H]1CN([C@H](C)CO)C(=O)Cc2cc(NC(=O)CCC(F)(F)F)ccc2O[C@H]1CN(C)C(=O)Nc1ccc2c(c1)OCO2	.	-18	0	.	1	.
CN(C)c1ccc(C(O)c2cc3ccccc3s2)cc1 (stereo unspecified)	-2	5	0	-1	52*	18
Nc1c(N=Nc2ccccc2F)c(=O)[nH]n1-c1ccccc1	11	.	.	1	69*	54
COc1ccc(-c2nc3c(C)cc(Br)cn3c2Cc2cccc(F)c2)cc1OC	-1	1	0	0	-2	.
O=C(NCC1OCCc2ccccc21)c1ccc(NC(=O)c2ccccc2Cl)cc1 (stereo unspecified)	.	.	.	-5	.	-8
Cc1ccc(NC(=O)/C(C#N)=N/Nc2ccc(C(=O)O)cc2)c(C)c1	44*	8	0	5	.	0
NC(=O)c1ccccc1NC(=O)/C=C/c1ccccc1	74*	.	.	2	.	26
CC(=O)N1CCCN(Cc2cn(-c3ccc(C)cc3)nc2-c2ccc(F)cc2)CC1	1	5	43*	0	.	0
CCCN1[C@@H]2c3ccc(-c4ccncc4)c(=O)n3C[C@@H]2[C@@H](CO)[C@@H]1C(=O)N1CCOCC1	.	-2	0	.	2	.
COc1ccc(CCNC(=O)NC23CC4CC(CC(C4)C2)C3)cc1	8	-40	0	-1	31	34
CCn1cnc2c(Nc3cc(F)cc(F)c3)nc(C#N)nc21	26	-5	0	2	57*	70
O=C(CSc1ccc(-c2nc3ccccc3[nH]2)cn1)Nc1ccc(S(=O)(=O)N2CCCC2)cc1	41*	.	.	6	.	13
O=C1C=C(c2ccc3[nH]ccc3c2)CCC1	46*	-2	0	6	88*	?
O=C(Nc1ccc(N2CCCCC2)cc1)c1ccc(F)cc1F	44*	0	0	1	-29	22
CS(=O)(=O)N1[C@@H](C#N)[C@@H](c2ccc(-c3ccccc3F)cc2)[C@@H]1CO	.	1	0	.	2	.
C[C@H](NC(=O)C[C@H]1CC[C@H]2[C@@H](COC[C@@H](O)CN2C(=O)Nc2cccc(F)c2)O1)c1ccccc1	.	-5	0	.	28	.
COC(=O)/C(=N/Nc1ccc(C)cc1)N1CCCc2ccccc21	-1	17	0	0	.	-15
COc1ccc(S(=O)(=O)Nc2cccc3c2O[C@H](CN(C)Cc2ccc(C(=O)Nc4ccccc4N)cc2)[C@H](C)CN([C@@H](C)CO)C3=O)cc1	.	4	-1	.	-27	.
COc1ccccc1CN1C[C@@H]2C[C@@H](c3ccc(Cl)cc3)N3CCC[C@@]23C1=O	.	3	43*	-3	-6	-2
Nc1ccc2nc3c(=O)n(C4CCCCC4)c(=O)[nH]c3nc2c1	43*	-9	0	4	37	79
CCOP(=O)(O)c1cccc(OCCOCCOc2cccc(P(=O)(O)OCC)c2)c1	0	-6	44*	-4	4	1
CC(c1nccs1)N(C)C(=O)c1cn(Cc2cccc3ccccc23)nn1 (stereo unspecified)	8	-15	0	2	48*	43
CC(C)CC#Cc1cnc2c(c1)C(=O)N([C@@H](C)CO)C[C@H](C)[C@@H](CN(C)C(=O)CCN1CCCCC1)O2	.	0	0	.	-1	.
SMILES	Wnt bcat act	AF4-AF9 inh	FGF22 binding	SMARCA2 act	esBAF inh	MITF TRPM1 HTS
C[C@@H]1CN([C@H](C)CO)C(=O)c2cc(/C=C/c3ccccc3)cnc2O[C@H]1CN(C)C(=O)CN1CCOCC1	.	3	0	.	4	.
CCC(=O)Nc1cc(C(=O)OCC(=O)c2ccccc2Cl)ccc1C	35*	.	.	0	64*	.
COC(=O)CCSCC(=O)Nc1nnc(C)s1	-7	27*	0	1	-7	.
COc1ccc(/C=N/NC(=S)Nc2ccccc2)cc1	10	4	45*	2	.	-9
COc1ccc(NC(=O)NCCN2C(=O)C3C4C=CC(C4)C3C2=O)cc1 (stereo unspecified)	24	-2	0	1	58*	36
C[C@@H](NC(=O)C[C@@H]1CC[C@H]2[C@@H](COC[C@H](O)CN2C)O1)c1ccccc1	.	-1	0	.	-5	.
COc1ccc(CNC(=O)c2csc3c2CCCC3)cc1	-2	0	0	-1	5	5
CCN(CCn1cccn1)C(=O)CCc1nnc(CCc2ccccc2OC)o1	-2	0	44*	-2	1	-2
COc1ccc(Cc2c(-c3cccc(Br)c3)nc3ccc(Cl)cn23)c(C)c1	14	1	0	5	58*	.
O=C(Nc1ccc(NC(=O)c2cccs2)cn1)c1ccccc1	44*	-1	43*	5	.	?
O=C(Nc1ccon1)c1sc2cc(Cl)ccc2c1Cl	20	-2	0	3	47*	28

Screening results deposited in PubChem by several laboratories.
